Sampled rows, rich in hits. Any-hit rate of the full collection: about 1.8%.
GRK2 inh – human GRK2 inhibition via aptamer displacement; bead flow cytometry, FAM-aptamer displacement from GRK2; hit rate 0.59% among 330,000; P25098; inhibition of aptamer binding, % at 10 µM; AID 488847;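 active = inhibition of aptamer binding above 40%, roughly 3 SD of noise, on plates passing a quality check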;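 also: median bead fluorescence of bound FAM aptamer so fluorescent compounds give negative values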
LANA-H2B inh – blocks KSHV LANA binding to histone H2A/H2B. AID 2629. hit rate 0.6% among 320,000. inhibition, % (no concentration beside the values). cell-free LANA-H2A/H2B peptide, fluorescence polarization. Q9QR71; in the data active = inhibition mostly above about 10%, no sharp cut-off; inactive = mostly below about 6.7%
HDAC3 inh – inhibitors of human histone deacetylase 3; hit rate 0.15% among 320,000; inhibition, % at 8.3 µM; O15379; recombinant HDAC3, fluorogenic peptide/trypsin coupled, fluorescence; in the data active = inhibition above about 26%, passing the limit was not always enough
Target sequence (O15379 whole entry, looked up): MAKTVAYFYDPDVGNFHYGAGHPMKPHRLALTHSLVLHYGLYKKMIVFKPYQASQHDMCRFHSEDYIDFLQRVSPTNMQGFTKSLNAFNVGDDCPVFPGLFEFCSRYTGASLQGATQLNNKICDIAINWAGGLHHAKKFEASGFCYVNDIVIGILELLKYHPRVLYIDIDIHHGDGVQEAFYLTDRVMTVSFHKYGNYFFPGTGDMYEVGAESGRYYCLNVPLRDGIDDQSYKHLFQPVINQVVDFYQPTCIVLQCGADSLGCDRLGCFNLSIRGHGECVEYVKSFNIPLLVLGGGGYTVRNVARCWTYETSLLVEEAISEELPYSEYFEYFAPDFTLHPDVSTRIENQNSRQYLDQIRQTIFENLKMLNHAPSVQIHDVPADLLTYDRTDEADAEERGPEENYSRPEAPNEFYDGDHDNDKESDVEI
DSG3 Ab inh – inhibitors of pemphigus antibody binding to human desmoglein-3 | AID 588358 | hit rate 0.48% among 310,000 | P32926 | DSG3-coupled beads, scFv-anti-DSG3-GFP binding, flow cytometry; stronger effect = lower value | binding (percent of control), % at 10 µM;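 active = binding more than 3 SD below its plate's average and above zero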
VLA-4 inh – inhibition in a human VLA-4 binding assay; P13612; VLA-4 expressing cells, ligand binding flow cytometry; inhibition, % (about 7 µM as worked out from the volumes in the protocol); hit rate 0.2% among 330,000; AID 2557
PKD1 kinase inh – blocks activity of human protein kinase D1; hit rate 0.056% among 200,000; inhibition, % (concentration not given with the values); Q15139; PKD1 kinase fluorescence polarization assay
A number is an active result. Rule as the data show it, unless noted: active = inhibition above about 50%; inactive = the rest.

How did CCOc1ccc(/C=C2\CCCc3c2nc2ccccc2c3C(=O)O)cc1OC do in these assays?
GRK2 inh: inactive; LANA-H2B inh: 121; HDAC3 inh: inactive; VLA-4 inh: inactive

What do the screens show for `CCN(C[C@H]1N[C@@](Cc2ccccc2)(C(=O)OC)[C@H]2C(=O)N(Cc3ccccc3)C(=O)[C@@H]12)S(=O)(=O)c1ccc(OC)cc1`?
GRK2 inh: inactive; LANA-H2B inh: inactive; HDAC3 inh: inactive; DSG3 Ab inh: inactive; VLA-4 inh: inactive

Results for COC(=O)c1ccccc1NC(=O)CCS(=O)(=O)c1ccc(Br)cc1 ?
DSG3 Ab inh: inactive; PKD1 kinase inh: inactive

How did CCO[C@@H]1OC(C(=O)N2CCN(Cc3ccc4c(c3)OCO4)CC2)=C[C@H](c2csc3ccccc23)[C@H]1CCCO do in these assays?
GRK2 inh: inactive; LANA-H2B inh: 14; HDAC3 inh: inactive; DSG3 Ab inh: inactive; VLA-4 inh: inactive; PKD1 kinase inh: inactive

How did CC(C)(C)CC(=O)N1CCN(c2ccc(S(=O)(=O)N3CCOCC3)cc2[N+](=O)[O-])CC1 do in these assays?
GRK2 inh: inactive; LANA-H2B inh: inactive; HDAC3 inh: inactive; DSG3 Ab inh: inactive; VLA-4 inh: inactive

How did COc1ccc(C(=O)Nc2ccc(NC(=O)c3cnccn3)cn2)cc1 do in these assays?
GRK2 inh: inactive; LANA-H2B inh: inactive; HDAC3 inh: inactive; DSG3 Ab inh: 72; VLA-4 inh: inactive; PKD1 kinase inh: inactive

How did O=C(N=c1ccn(-c2nc3ccccc3nc2NS(=O)(=O)c2ccc(Cl)cc2)cc1)c1ccccc1Cl do in these assays?
GRK2 inh: inactive; LANA-H2B inh: 15; HDAC3 inh: inactive; VLA-4 inh: inactive

What do the screens show for `CCOC(=O)C1=C(CSc2nc(-c3ccccc3)ccc2C#N)OC(N)=C(C#N)C1c1cccnc1` (centres undefined)?
GRK2 inh: inactive; LANA-H2B inh: inactive; HDAC3 inh: inactive; DSG3 Ab inh: inactive; VLA-4 inh: inactive; PKD1 kinase inh: inactive

Results for CC(Sc1n[nH]c(=O)n1Cc1ccccc1)C(=O)NC1CCCCC1C (centres undefined) ?
GRK2 inh: inactive; LANA-H2B inh: inactive; HDAC3 inh: inactive; DSG3 Ab inh: inactive; VLA-4 inh: inactive

What do the screens show for `COc1ccc(-n2sc3ccccc3c2=O)cc1`?
DSG3 Ab inh: 74

What do the screens show for `C=CCc1ccccc1OCC(O)CN1C(=O)c2ccccc2C1=O` (centres undefined)?
GRK2 inh: inactive; LANA-H2B inh: 13; HDAC3 inh: inactive; DSG3 Ab inh: inactive; VLA-4 inh: inactive

Results for Brc1cccc(-c2n[nH]c(-c3ccccc3)n2)c1 ?
GRK2 inh: inactive; LANA-H2B inh: 17; HDAC3 inh: inactive; DSG3 Ab inh: inactive; VLA-4 inh: inactive; PKD1 kinase inh: inactive

What do the screens show for `Cc1ccccc1Oc1nc2c(C)cccn2c(=O)c1/C=C(\C#N)C(=O)NC1CCS(=O)(=O)C1` (centres undefined)?
GRK2 inh: inactive; LANA-H2B inh: inactive; HDAC3 inh: inactive; DSG3 Ab inh: inactive; VLA-4 inh: inactive

What do the screens show for `Cc1ccc2occ(/C=N/NC(=O)c3ccc(O)cc3)c(=O)c2c1`?
GRK2 inh: inactive; LANA-H2B inh: inactive; HDAC3 inh: 82; VLA-4 inh: inactive

How did COc1ccc(NC(=O)c2nc(C)c(C3(C)CC(c4ccccc4)=NO3)s2)cc1 (centres undefined) do in these assays?
GRK2 inh: inactive; LANA-H2B inh: inactive; HDAC3 inh: inactive; DSG3 Ab inh: inactive; VLA-4 inh: inactive

How did CCCCC(=O)Nc1ccc(NC(=O)c2ccco2)cn1 do in these assays?
GRK2 inh: inactive; LANA-H2B inh: 11; HDAC3 inh: inactive; DSG3 Ab inh: inactive; VLA-4 inh: inactive

Results for COc1ccc(NC(=O)c2ccc(NC(=O)CN3CCN(c4ccccc4)CC3)cc2)cc1 ?
GRK2 inh: inactive; LANA-H2B inh: inactive; HDAC3 inh: inactive; DSG3 Ab inh: 5.2; VLA-4 inh: inactive

What do the screens show for `CCCc1ccc(C(=O)CCC(=O)O)cc1`?
GRK2 inh: inactive; LANA-H2B inh: active; HDAC3 inh: inactive; DSG3 Ab inh: inactive; VLA-4 inh: inactive; PKD1 kinase inh: inactive

How did Cc1cc(C(=O)N2CCCC(C(=O)c3cccc(C(F)(F)F)c3)C2)n[nH]1 (centres undefined) do in these assays?
GRK2 inh: inactive; LANA-H2B inh: inactive; HDAC3 inh: inactive; DSG3 Ab inh: inactive; VLA-4 inh: inactive

Results for CC(Sc1ccc2nnc(-c3ccc(F)cc3)n2n1)C(=O)O (centres undefined) ?
GRK2 inh: inactive; LANA-H2B inh: inactive; HDAC3 inh: inactive; DSG3 Ab inh: inactive; VLA-4 inh: inactive; PKD1 kinase inh: inactive

Results for Cc1ccc(C(=O)n2cnnc2N)cc1 ?
GRK2 inh: inactive; LANA-H2B inh: inactive; HDAC3 inh: 44; DSG3 Ab inh: inactive; VLA-4 inh: inactive; PKD1 kinase inh: inactive

How did CCN(CC(=O)NCc1cccs1)C(=O)COc1cccc(C(F)(F)F)c1 do in these assays?
GRK2 inh: inactive; LANA-H2B inh: inactive; HDAC3 inh: inactive; DSG3 Ab inh: inactive; VLA-4 inh: inactive

Results for C[C@]12c3[nH]c4ccccc4c3CCN1C(=O)C(CC(=O)NCc1ccco1)C[C@@H]2C(=O)N1CCOCC1 (some centres undefined) ?
GRK2 inh: inactive; LANA-H2B inh: 94; HDAC3 inh: inactive; DSG3 Ab inh: inactive; VLA-4 inh: inactive

What do the screens show for `O=C(NNC(=O)C1CCCN(c2ncccn2)C1)c1ccncc1` (centres undefined)?
GRK2 inh: inactive; LANA-H2B inh: 12; HDAC3 inh: inactive; DSG3 Ab inh: inactive; VLA-4 inh: inactive; PKD1 kinase inh: inactive

How did Clc1ccc2c(N/N=C/c3cccnc3)ccnc2c1 do in these assays?
GRK2 inh: inactive; LANA-H2B inh: inactive; HDAC3 inh: inactive; DSG3 Ab inh: inactive; VLA-4 inh: inactive; PKD1 kinase inh: inactive

How did Cc1ccn2nc(C(=O)OCC(=O)N(CC(C)C)C3CCS(=O)(=O)C3)nc2n1 (centres undefined) do in these assays?
GRK2 inh: inactive; LANA-H2B inh: 80; HDAC3 inh: inactive; VLA-4 inh: inactive

What do the screens show for `CCC(=O)c1ccc(OC(=O)N2CCOCC2)cc1`?
GRK2 inh: inactive; LANA-H2B inh: inactive; HDAC3 inh: inactive; DSG3 Ab inh: inactive; VLA-4 inh: inactive

What do the screens show for `CC(C(=O)Nc1ccccn1)N1C(=O)c2ccccc2S1(=O)=O` (centres undefined)?
GRK2 inh: inactive; LANA-H2B inh: inactive; HDAC3 inh: inactive; DSG3 Ab inh: inactive; VLA-4 inh: inactive

Results for CC[C@H](C)Cc1cn([C@@H](CCCN=C(NC(=O)OC(C)(C)C)NC(=O)OC(C)(C)C)C(=O)NCCCCCCCCCCC(=O)N2CCN(C(=O)OC(C)(C)C)CC2)nn1 ?
GRK2 inh: inactive; LANA-H2B inh: inactive; HDAC3 inh: 28; DSG3 Ab inh: inactive; VLA-4 inh: inactive

What do the screens show for `CCCCc1cc(=O)oc2cc(C)c(CN3CCCC3)c(O)c12`?
GRK2 inh: inactive; LANA-H2B inh: inactive; HDAC3 inh: inactive; DSG3 Ab inh: 89; VLA-4 inh: inactive; PKD1 kinase inh: inactive

Results for O=C(COC(=O)c1ccco1)NC1CCCC1 ?
GRK2 inh: inactive; LANA-H2B inh: inactive; HDAC3 inh: inactive; DSG3 Ab inh: inconclusive; VLA-4 inh: inactive

Results for COc1ccc(CSc2nnc(C)s2)cc1F ?
GRK2 inh: inactive; LANA-H2B inh: active; HDAC3 inh: inactive; DSG3 Ab inh: inactive; VLA-4 inh: inactive; PKD1 kinase inh: inactive

Compound activity: PubChem, several laboratories
